For test [1], the target named is human Rho Associated Coiled-coil Containing Protein Kinase 1 (ROCK1), ROCK1 (gene 6093) (UniProt Q13464). The test can be described thus: NVS_ENZ_hROCK1: NovaScreen (NVS) Enzymatic Assay for human Rho Associated Coiled-coil Containing Protein Kinase 1 (ROCK1) (AID 2283214). The procedure, abridged: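 Cell-free recombinant human ROCK1 activity assay; fluorescent substrate and product separated by electrophoretic mobility shift, read 1 h after dosing. Screened in duplicate at 25 uM; loss of signal versus DMSO baseline scored as inhibition.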

Test [2] deals with human Sirtuin 3 (SIRT3), SIRT3 (gene 23410) (UniProt Q9NTG7). As to the kind of experiment: NVS_ENZ_hSIRT3: NovaScreen (NVS) Enzymatic Assay for human Sirtuin 3 (SIRT3) (AID 2283222). The procedure, abridged:
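Cell-free enzyme assay with recombinant protein and fluorescent substrate, product separated by electrophoretic mobility shift; read 1 hour after dosing. Screened in duplicate at 25 uM, then singleton concentration-response up to 50 uM; loss of signal versus DMSO.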

Test [3] deals with sheep Cyclooxygenase-2 (Cox2), PTGS2 (gene 443460) (UniProt P79208). The test can be described thus: NVS_ENZ_oCOX2: NovaScreen (NVS) Enzymatic Assay for sheep Cyclooxygenase-2 (Cox2) (AID 2283231). The procedure, abridged:
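Enzyme from ovine placenta, cell-free; colorimetric absorbance read 0.66 hour after dosing, loss of signal vs DMSO. Screened in duplicate at 25 uM, then concentration-response up to 50 uM.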

In test [4] the target is rabbit Imidazoline 2 Central (I2C), CKB (gene 100009085) (UniProt P00567). The test can be described thus: NVS_ENZ_rabI2C: NovaScreen (NVS) Enzymatic Assay for rabbit Imidazoline 2 Central (I2C) (AID 2283228). The procedure, abridged:
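Rabbit brain membranes, cell-free; readout by filter-based scintillation counting 1.5 hours after dosing, loss of signal vs DMSO. Initial duplicate test at 25 uM, then concentration-response with 50 uM top concentration.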

In test [5] the target is human Protein Tyrosine Phosphatase Receptor Type M (PTPRM), PTPRM (gene 5797) (UniProt P28827). The test can be described thus: NVS_ENZ_hPTPRM: NovaScreen (NVS) Enzymatic Assay for human Protein Tyrosine Phosphatase Receptor Type M (PTPRM) (AID 2283215). The procedure, abridged:
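Cell-free recombinant PTPRM with fluorogenic substrate; product separated from substrate by electrophoretic mobility shift and read by fluorescence, 1.33 h after dosing. Primary screen single concentration (25 uM) in duplicate; actives retested in concentration series; loss of signal versus DMSO.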

Test [6] addresses human Sirtuin 2 (SIRT2), SIRT2 (gene 22933) (UniProt Q8IXJ6). The test can be described thus: NVS_ENZ_hSIRT2: NovaScreen (NVS) Enzymatic Assay for human Sirtuin 2 (SIRT2) (AID 2283217). The procedure, abridged:
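Cell-free recombinant human SIRT2, fluorescent substrate with product separated by electrophoretic mobility shift, 1 hr. Screened in duplicate at 25 uM; hits rerun singly in concentration-response up to 50 uM, relative to DMSO.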

Test [7] has as its target human SRC Proto-Oncogene, Non-receptor Tyrosine Kinase (SRC), SRC (gene 6714) (UniProt P12931). As to the kind of experiment: NVS_ENZ_hSRC: NovaScreen (NVS) Enzymatic Assay for human SRC Proto-Oncogene, Non-receptor Tyrosine Kinase (SRC) (AID 2283223). The procedure, abridged:
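Cell-free kinase activity assay with fluorescent substrate, product separated by electrophoretic mobility shift, read 1 h after dosing. Duplicate single point at 25 uM, then concentration-response up to 50 uM; loss of signal versus DMSO.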

Test [8] deals with human Tropomyosin Receptor Kinase A (TRKA), NTRK1 (gene 4914) (UniProt P04629). As to the kind of experiment: NVS_ENZ_hTrkA: NovaScreen (NVS) Enzymatic Assay for human Tropomyosin Receptor Kinase A (TRKA) (AID 2283224). The procedure, abridged:
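Recombinant human TrkA activity read after 1 h by fluorescence with electrophoretic mobility shift separating substrate and product. Primary screen in duplicate at 25 uM; actives were rerun in concentration-response up to 50 uM. Loss of signal versus DMSO.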

Test [9] addresses human Vascular Endothelial Growth Factor Receptor 3 (VEGFR3), FLT4 (gene 2324) (UniProt P35916). The test can be described thus: NVS_ENZ_hVEGFR3: NovaScreen (NVS) Enzymatic Assay for human Vascular Endothelial Growth Factor Receptor 3 (VEGFR3) (AID 2283229). The procedure, abridged:
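Cell-free recombinant VEGFR3 kinase reaction with fluorescent substrate, read 1 h after dosing by electrophoretic mobility shift separation of substrate and product. Single-concentration duplicate screen at 25 uM, then concentration-response up to 50 uM; loss of activity versus DMSO.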

In test [10] the target is rat Catechol-O-Methyl Transferase (COMT), Comt (gene 24267) (UniProt P22734). As to the kind of experiment: NVS_ENZ_rCOMT: NovaScreen (NVS) Enzymatic Assay for rat Catechol-O-Methyl Transferase (COMT) (AID 2283235). The procedure, abridged: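 Cell-free enzyme activity with protein extracted from rat dorsal striatum, measured by HPLC with absorbance detection. Compounds screened at 25 uM in duplicate; actives then run in concentration-response up to 50 uM, loss of signal versus DMSO.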

Inconclusive results are not listed. Active and inactive are the calls of the source. The calls were made as follows: active = hit-call score of the fitted dose curve at least 0.9, where 1 is the maximum; inconclusive = response in the unintended direction; inactive = score below 0.9.

As usually defined, the AC50 is the concentration at which the activity in the assay is half-maximal.

Chain of human Sirtuin 3 (SIRT3), SIRT3 (gene 23410) (Q9NTG7 whole entry, looked up): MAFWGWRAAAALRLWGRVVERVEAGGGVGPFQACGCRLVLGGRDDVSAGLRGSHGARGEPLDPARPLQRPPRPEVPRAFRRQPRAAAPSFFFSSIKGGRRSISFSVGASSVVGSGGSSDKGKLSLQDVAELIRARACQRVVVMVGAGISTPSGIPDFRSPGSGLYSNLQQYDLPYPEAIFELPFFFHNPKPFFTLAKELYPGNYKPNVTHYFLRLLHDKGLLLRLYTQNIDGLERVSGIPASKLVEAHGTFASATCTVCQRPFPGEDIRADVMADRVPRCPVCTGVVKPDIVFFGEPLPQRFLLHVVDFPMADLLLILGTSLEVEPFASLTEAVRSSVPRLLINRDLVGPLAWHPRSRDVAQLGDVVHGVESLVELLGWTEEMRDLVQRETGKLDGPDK
Chain of sheep Cyclooxygenase-2 (Cox2), PTGS2 (gene 443460) (P79208 whole entry, looked up): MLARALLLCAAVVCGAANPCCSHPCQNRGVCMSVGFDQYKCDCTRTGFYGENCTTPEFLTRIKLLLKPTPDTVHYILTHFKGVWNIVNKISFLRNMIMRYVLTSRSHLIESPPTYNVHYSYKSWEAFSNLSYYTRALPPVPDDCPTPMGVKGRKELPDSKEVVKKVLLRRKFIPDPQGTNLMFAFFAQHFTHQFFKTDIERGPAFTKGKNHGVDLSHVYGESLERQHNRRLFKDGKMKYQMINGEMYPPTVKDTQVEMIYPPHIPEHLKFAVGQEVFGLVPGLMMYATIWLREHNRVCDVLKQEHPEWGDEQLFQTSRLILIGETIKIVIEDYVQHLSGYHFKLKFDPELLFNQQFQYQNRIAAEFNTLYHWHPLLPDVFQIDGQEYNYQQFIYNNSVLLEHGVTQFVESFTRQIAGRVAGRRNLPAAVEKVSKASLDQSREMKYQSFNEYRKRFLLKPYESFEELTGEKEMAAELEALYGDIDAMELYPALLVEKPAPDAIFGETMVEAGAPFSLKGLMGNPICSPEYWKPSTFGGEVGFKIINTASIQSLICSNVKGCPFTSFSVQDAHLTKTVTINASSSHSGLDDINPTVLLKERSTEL
Chain of human Rho Associated Coiled-coil Containing Protein Kinase 1 (ROCK1), ROCK1 (gene 6093) (Q13464 whole entry, looked up): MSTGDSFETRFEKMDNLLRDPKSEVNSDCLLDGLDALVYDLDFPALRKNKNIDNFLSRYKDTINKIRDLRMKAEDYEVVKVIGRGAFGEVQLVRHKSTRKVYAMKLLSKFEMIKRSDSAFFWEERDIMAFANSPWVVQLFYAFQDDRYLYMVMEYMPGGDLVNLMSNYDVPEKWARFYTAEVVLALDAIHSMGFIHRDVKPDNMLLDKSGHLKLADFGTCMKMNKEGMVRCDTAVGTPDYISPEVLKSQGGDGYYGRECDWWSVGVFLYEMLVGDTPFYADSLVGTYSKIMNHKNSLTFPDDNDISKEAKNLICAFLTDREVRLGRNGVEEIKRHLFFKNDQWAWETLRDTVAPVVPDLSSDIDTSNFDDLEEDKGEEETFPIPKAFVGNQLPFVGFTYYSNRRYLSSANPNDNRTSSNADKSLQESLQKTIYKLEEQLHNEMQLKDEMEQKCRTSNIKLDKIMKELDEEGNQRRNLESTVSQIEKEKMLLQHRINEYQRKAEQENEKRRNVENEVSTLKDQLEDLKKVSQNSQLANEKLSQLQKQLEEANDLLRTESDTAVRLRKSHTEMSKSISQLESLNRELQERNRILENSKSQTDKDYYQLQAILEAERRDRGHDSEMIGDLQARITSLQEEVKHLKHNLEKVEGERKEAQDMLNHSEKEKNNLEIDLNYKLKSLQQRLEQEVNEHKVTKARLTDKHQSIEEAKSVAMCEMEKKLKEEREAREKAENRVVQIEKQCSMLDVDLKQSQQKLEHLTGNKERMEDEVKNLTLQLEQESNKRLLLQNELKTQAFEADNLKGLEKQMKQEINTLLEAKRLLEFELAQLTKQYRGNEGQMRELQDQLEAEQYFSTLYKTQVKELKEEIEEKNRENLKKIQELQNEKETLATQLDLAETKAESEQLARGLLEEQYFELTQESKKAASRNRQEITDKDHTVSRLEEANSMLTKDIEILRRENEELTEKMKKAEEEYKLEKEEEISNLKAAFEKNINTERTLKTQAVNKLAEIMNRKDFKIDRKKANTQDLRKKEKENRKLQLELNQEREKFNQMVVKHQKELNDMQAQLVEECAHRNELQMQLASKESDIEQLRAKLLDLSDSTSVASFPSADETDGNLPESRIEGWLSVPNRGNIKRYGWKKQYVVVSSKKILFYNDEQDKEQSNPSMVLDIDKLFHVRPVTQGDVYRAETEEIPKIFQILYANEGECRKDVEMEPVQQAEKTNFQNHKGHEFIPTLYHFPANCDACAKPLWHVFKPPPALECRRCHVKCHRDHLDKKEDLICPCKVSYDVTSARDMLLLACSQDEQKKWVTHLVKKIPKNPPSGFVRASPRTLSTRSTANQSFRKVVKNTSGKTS
Chain of rabbit Imidazoline 2 Central (I2C), CKB (gene 100009085) (P00567 whole entry, looked up): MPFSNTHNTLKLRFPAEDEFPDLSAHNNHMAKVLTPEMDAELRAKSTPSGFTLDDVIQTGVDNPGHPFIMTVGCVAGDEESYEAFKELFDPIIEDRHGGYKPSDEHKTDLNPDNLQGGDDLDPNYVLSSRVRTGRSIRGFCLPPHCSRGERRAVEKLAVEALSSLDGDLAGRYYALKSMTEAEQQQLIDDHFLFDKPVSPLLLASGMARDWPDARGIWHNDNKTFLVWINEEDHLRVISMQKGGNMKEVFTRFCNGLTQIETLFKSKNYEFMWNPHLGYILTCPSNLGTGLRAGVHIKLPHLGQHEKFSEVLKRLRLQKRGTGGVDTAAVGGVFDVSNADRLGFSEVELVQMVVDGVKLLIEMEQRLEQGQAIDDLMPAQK
Chain of human Vascular Endothelial Growth Factor Receptor 3 (VEGFR3), FLT4 (gene 2324) (P35916 whole entry, looked up): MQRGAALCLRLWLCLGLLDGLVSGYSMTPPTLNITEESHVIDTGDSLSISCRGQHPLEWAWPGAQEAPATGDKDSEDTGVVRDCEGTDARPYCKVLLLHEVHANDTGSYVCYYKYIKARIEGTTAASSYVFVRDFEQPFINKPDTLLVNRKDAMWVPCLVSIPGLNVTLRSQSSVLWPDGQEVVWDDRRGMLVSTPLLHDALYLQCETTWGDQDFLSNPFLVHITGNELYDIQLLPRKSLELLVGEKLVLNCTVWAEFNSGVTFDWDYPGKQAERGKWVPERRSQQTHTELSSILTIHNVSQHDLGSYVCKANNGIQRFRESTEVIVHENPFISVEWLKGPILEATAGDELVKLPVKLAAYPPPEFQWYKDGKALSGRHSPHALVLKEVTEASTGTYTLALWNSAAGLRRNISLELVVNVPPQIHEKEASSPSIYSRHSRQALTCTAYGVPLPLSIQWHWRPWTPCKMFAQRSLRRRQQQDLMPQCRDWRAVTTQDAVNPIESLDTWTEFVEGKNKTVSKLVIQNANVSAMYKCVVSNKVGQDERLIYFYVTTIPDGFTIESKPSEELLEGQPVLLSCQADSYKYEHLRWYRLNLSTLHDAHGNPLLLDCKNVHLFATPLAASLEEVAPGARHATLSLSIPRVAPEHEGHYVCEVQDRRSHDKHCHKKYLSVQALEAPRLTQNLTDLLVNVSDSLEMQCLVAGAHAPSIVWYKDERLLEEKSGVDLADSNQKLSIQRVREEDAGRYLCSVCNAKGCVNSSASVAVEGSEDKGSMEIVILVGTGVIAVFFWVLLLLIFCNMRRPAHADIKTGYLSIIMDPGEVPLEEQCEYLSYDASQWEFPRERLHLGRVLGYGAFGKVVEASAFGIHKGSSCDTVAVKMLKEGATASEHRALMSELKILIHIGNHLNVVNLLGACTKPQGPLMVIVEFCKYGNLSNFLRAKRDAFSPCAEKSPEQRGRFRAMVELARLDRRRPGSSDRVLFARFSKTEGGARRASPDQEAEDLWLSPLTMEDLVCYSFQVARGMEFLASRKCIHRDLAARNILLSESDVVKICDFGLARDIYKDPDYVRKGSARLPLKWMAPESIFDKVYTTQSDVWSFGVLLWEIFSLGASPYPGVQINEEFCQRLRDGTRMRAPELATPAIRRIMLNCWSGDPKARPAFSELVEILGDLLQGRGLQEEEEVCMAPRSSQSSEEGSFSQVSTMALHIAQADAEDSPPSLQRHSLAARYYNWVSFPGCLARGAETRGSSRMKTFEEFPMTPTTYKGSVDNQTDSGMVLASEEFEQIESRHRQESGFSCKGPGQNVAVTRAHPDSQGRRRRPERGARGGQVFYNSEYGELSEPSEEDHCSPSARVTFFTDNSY
Chain of human Tropomyosin Receptor Kinase A (TRKA), NTRK1 (gene 4914) (P04629 whole entry, looked up): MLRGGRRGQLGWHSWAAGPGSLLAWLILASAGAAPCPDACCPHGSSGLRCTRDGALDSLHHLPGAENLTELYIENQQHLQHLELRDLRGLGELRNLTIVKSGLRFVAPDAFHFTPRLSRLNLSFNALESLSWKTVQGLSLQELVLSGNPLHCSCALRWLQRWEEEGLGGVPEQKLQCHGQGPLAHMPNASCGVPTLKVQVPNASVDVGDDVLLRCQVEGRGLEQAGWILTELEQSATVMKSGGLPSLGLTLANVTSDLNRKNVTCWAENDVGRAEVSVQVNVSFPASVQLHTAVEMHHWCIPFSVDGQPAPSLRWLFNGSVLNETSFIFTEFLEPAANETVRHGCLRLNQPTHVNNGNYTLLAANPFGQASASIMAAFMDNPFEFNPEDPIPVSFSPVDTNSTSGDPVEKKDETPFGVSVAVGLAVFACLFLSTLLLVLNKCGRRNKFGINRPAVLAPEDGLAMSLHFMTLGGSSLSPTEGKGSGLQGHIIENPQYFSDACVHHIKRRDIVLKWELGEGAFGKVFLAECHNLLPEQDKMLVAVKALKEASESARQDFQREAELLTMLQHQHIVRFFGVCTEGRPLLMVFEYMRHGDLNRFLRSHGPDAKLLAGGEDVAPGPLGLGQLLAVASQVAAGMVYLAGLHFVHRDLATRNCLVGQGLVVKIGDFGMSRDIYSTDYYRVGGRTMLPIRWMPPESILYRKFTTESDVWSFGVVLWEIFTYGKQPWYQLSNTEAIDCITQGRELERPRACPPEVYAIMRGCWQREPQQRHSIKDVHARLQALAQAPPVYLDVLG

As to `O=c1[nH]cnc2c1ncn2[C@H]1CC[C@@H](CO)O1`, the outcome in test [1] was inactive. With `CCCC(CCC)C(=O)O`, the result in test [1] and in test [2] was inactive. Take `Cc1ncc([C@@H](CCCCCCc2ccc3c(n2)NCCC3)CC(=O)O)cn1`: in test [2], the outcome was inactive. Besides, in test [3], the AC50 is 29 µM (active). On to `CCCCC(CC)C(=O)OCCOCCOCCOC(=O)C(CC)CCCC` (configuration not stated), for which the result in test [4] was inactive. Take `c1ccc2ncccc2c1`: the half-maximal activity concentration (AC50) in test [4] was 6.6 µM (active). Take `OC[C@H]1O[C@@H]2O[C@H]3[C@H](O)[C@@H](O)[C@@H](O[C@H]4[C@H](O)[C@@H](O)[C@@H](O[C@H]5[C@H](O)[C@@H](O)[C@@H](O[C@H]6[C@H](O)[C@@H](O)[C@@H](O[C@H]7[C@H](O)[C@@H](O)[C@@H](O[C@H]1[C@H](O)[C@H]2O)O[C@@H]7CO)O[C@@H]6CO)O[C@@H]5CO)O[C@@H]4CO)O[C@@H]3CO`: the concentration at half-maximal activity (AC50) in test [3] is 3.51 µM (active).

As to `CCOc1ccc2[nH]cc(C(=O)NCc3ccccc3)c(=O)c2n1`, the compound was classed as inactive in test [5].

As to `COCc1nnc(-c2ccc[n+]([O-])c2)n1-c1c(Cl)c(Cl)cc2[nH]c(=O)c(=O)[nH]c12`, the result in test [6] was inactive.

For `Cn1cc[nH]c1=S`, the compound was classed as inactive in [2]. `CC(C)c1nnc2ccc(-c3ocnc3-c3cc(F)ccc3F)cn12`: the result in [2] was inactive.

For `Cn1c(=O)c2[nH]cnc2n(C)c1=O`, in [7], the outcome was inactive. On to `CCN(CC)C(=S)SSC(=S)N(CC)CC`, for which the compound was called inactive in test [8] and in test [9]. Turning to `CC[C@H](C)C(=O)O[C@H]1C[C@H](O)C=C2C=C[C@H](C)[C@H](CC[C@@H](O)C[C@@H](O)CC(=O)O)[C@H]21`, the result in test [9] and in [10] was inactive.

For the origin of these results see PubChem BioAssay (EPA / NIEHS).
